Measured values reported in PubChem BioAssay AID430 (Sanford-Burnham Center for Chemical Genomics, 2006).
Hit rate of the full screen: of about 63,000 compounds, about 1,100 (1.7%) were called active. Cut-off read from the data, not from the text of the source: active = cytotoxicity above about 50%; inactive = the rest. Shown is part of a subset that was picked to be rich in actives. Potency and affinity values are given separately.

Assay: HPDE-C7 pancreatic duct cell viability loss – fluorescence, HTS (AID 430);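 note: cells exposed to compound for 48 hours before viability readout; 0% = vehicle and 100% = reference cytotoxic drug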
Conditions: HPDE-C7 pancreatic duct cells viability, at 10 µM, hits give high values
With O=C(c1cccs1)N1CCN(S(=O)(=O)N2CCOCC2)CC1 the cytotoxicity was -21.3% (inactive). In the case of COc1ccc(-c2nc3cc(NC(=O)c4ccc5c(c4)OCO5)ccc3o2)cc1, the cytotoxicity is reported as 1.2% (inactive). In the case of COc1ccc(CNC(=O)C2CCCN2S(=O)(=O)c2ccc(C)cc2)cc1 (stereo not drawn), the cytotoxicity is reported as 9.7% (inactive). With O=C(c1ccccc1)c1coc2ccc(O)c(Cl)c12 the cytotoxicity was -4.8% (inactive). For CC(C)c1nc2oc3c(NCC4CCCO4)ncnc3c2c2c1CCC2 (stereo not drawn), the cytotoxicity was 114% (active). For CCOC(=O)Nc1ccc(S(=O)(=O)Nn2cnnc2)cc1, the cytotoxicity was -3.3% (inactive). In the case of Cc1csc2ncc(C(=O)Nc3ccccc3F)c(=O)n12, the cytotoxicity is reported as 51.2% (active). With COc1ccc(Br)cc1S(=O)(=O)N(CC(=O)N1CCOCC1)c1ccccc1 the cytotoxicity was -5.3% (inactive). In the case of CCS(=O)(=O)CCSc1nc2ccccc2o1, the cytotoxicity is reported as -9.3% (inactive). For CC(=O)c1cc(-c2ccccc2)n(CCC(=O)NCc2cccs2)c1C, the cytotoxicity was -24% (inactive). In the case of O=C(CSc1ncn(-c2ccccc2)n1)Nc1nc2ccccc2s1, the cytotoxicity is reported as 9.1% (inactive). With Cc1cc(-n2c(SCCC#N)nnc2-c2cccnc2)ccc1Cl the cytotoxicity was -25% (inactive). For COc1ccc(C2C3=C(CC(c4ccco4)CC3=O)Nc3ccccc3N2C(C)=O)cc1 (stereo not drawn), the cytotoxicity was -12.7% (inactive). For CN1CCN(c2nc(Nc3cccc(C(F)(F)F)c3)nc(N3CCOCC3)n2)CC1, the cytotoxicity was 65.4% (active). With COC(=O)c1c(C)nn(-c2ccccc2)c1N the cytotoxicity was 4.7% (inactive). With CCC(CC)C(=O)Nc1nnc(-c2cccs2)s1 the cytotoxicity was 5% (inactive). In the case of N#Cc1c(N2CCN(C(=O)c3ccco3)CC2)nc(-c2ccccc2)c2c1CCCC2, the cytotoxicity is reported as 9.1% (inactive). For COc1cc(OC)cc(C(=O)Nc2ccc(-c3nc4ccccc4o3)cc2)c1, the cytotoxicity was 74.2% (active). In the case of CC1=C(C(=O)NCc2ccccc2)C(c2ccc(C)o2)n2ncnc2N1 (stereo not drawn), the cytotoxicity is reported as -15% (inactive). For CCOc1cccc2c1OC1(C)CC2NC(=O)N1c1cccc(F)c1 (stereo not drawn), the cytotoxicity was -12.1% (inactive). With O=C(Nc1ccc2c(c1)CCC2)c1cnn2c1NC(c1ccco1)CC2C(F)(F)F (stereo not drawn) the cytotoxicity was -4.4% (inactive). For O=C(Nc1nc(-c2ccc(Cl)s2)cs1)c1cccs1, the cytotoxicity was 12.2% (inactive). In the case of COc1ccc(OC)c(C2=Nn3c(nnc3-c3cc(OC)c(OC)c(OC)c3)SC2)c1, the cytotoxicity is reported as 4.4% (inactive). In the case of CC1(C)Cc2c(sc3ncn4nc(CCC(=O)O)c(=O)nc4c23)CO1, the cytotoxicity is reported as -23.3% (inactive). In the case of CCOc1ccc(C2=Nn3c(nnc3-c3ccc(OC)cc3)SC2)cc1, the cytotoxicity is reported as 45.9% (inactive). In the case of O=C(c1ccc(Br)s1)N1CCN(Cc2ccc3c(c2)OCO3)CC1, the cytotoxicity is reported as 11.8% (inactive). For Cc1cccc(-n2ncc3c(NCc4ccco4)ncnc32)c1, the cytotoxicity was 64.1% (active). In the case of CCN1CCN(c2nc(-c3cccnc3)nc3ccccc23)CC1, the cytotoxicity is reported as -27.8% (inactive). With Cc1ccc(NC(=O)CN(C)S(=O)(=O)c2cccc3cccnc23)cc1 the cytotoxicity was 0.4% (inactive). With CCc1oc2ccccc2c1C(=O)CCN1CCCCC1 the cytotoxicity was -17.7% (inactive). With O=C1c2ccccc2-c2ncnc3cccc1c23 the cytotoxicity was 0.7% (inactive). With CCOC(=O)C1CCN(C(=O)c2sc3nc(-c4ccccc4)cn3c2C)CC1 the cytotoxicity was -0.3% (inactive). In the case of COc1ccccc1C(=O)NCCn1cc(SCC(=O)Nc2nnc(C)s2)c2ccccc21, the cytotoxicity is reported as -8% (inactive). With Cc1cccc(N2C(=O)SC(N(C)c3ccccc3)C2=O)c1 (stereo not drawn) the cytotoxicity was -8.6% (inactive). With Cc1cc(NC(=O)c2cc(-c3cccnc3)nc3c(C)c(C)ccc23)no1 the cytotoxicity was 22.3% (inactive). In the case of CSc1nc(SCC(=O)NCc2ccco2)c2c3c(sc2n1)COC(C)(C)C3, the cytotoxicity is reported as 51% (active). In the case of COc1ccc(-n2nnnc2-c2cccnc2)cc1, the cytotoxicity is reported as -6.7% (inactive). For Cc1ccc(S(=O)(=O)N2CCN(C(=O)C3CCCCC3)CC2)cc1, the cytotoxicity was 7.7% (inactive). In the case of CCOC(=O)CSC1=C(C#N)C(c2ccc3c(c2)OCO3)CC(=O)N1 (stereo not drawn), the cytotoxicity is reported as 43.8% (inactive). For COc1cc(S(=O)(=O)N(Cc2cccnc2)Cc2ccco2)ccc1-n1cnnn1, the cytotoxicity was -4.3% (inactive). With COC(=O)Cc1cc(=O)n(-c2nc3ccccc3[nH]2)[nH]1 the cytotoxicity was -3% (inactive). With COc1ccc(C2C(C#N)=C(SC)NC3=C2C(=O)CC(C)(C)C3)cc1 (stereo not drawn) the cytotoxicity was -11.2% (inactive). In the case of CCNC(=O)C1CC(=O)N(Cc2ccc3c(c2)OCO3)C(=Nc2ccc(OCC)cc2)S1 (stereo not drawn), the cytotoxicity is reported as -4.1% (inactive). With CC1(C)Cc2c(c(N3CCCC3)nc3sc4c(N5CCN(CCO)CC5)ncnc4c23)CO1 the cytotoxicity was 60.5% (active). In the case of COc1ccc(OC)c(Nc2cc(-c3ccccc3)nc(N)n2)c1, the cytotoxicity is reported as 68.5% (active). With CC1Cc2ccccc2N1C(=O)CSc1ncccc1C(=O)O (stereo not drawn) the cytotoxicity was -4.3% (inactive). With Cc1c(-c2nc(N)nc(Nc3ccccc3F)n2)oc2ccccc12 the cytotoxicity was 15% (inactive). In the case of COc1nc(-c2ccccc2)cc(C(F)(F)F)n1, the cytotoxicity is reported as -11.8% (inactive). In the case of COc1cccc(-n2nnnc2SCC(=O)c2cc(OC)ccc2OC)c1, the cytotoxicity is reported as -12.2% (inactive). For Cc1nnc(SCC(=O)Nc2cc(C(F)(F)F)ccc2N2CCOCC2)o1, the cytotoxicity was 12.9% (inactive). In the case of CC(Oc1ccc(Cl)cc1Cl)C(=O)Nc1ccncc1 (stereo not drawn), the cytotoxicity is reported as -0.5% (inactive). In the case of CCCc1nc2sc3c(SCC(=O)NCc4ccco4)ncnc3c2c2c1CCC2, the cytotoxicity is reported as 59% (active). With COc1cccc(C(=O)Nc2ccc(-c3nc4ccccc4o3)c(O)c2)c1 the cytotoxicity was 15.3% (inactive). In the case of COc1ccc(OC)c(C(c2nnnn2CC2CCCO2)N2CCN(C3CCCC3)CC2)c1 (stereo not drawn), the cytotoxicity is reported as -10.4% (inactive). In the case of O=C1c2ccccc2C(=O)N1CCSc1nnc(-c2ccco2)n1Cc1ccccc1, the cytotoxicity is reported as 4.3% (inactive). For CC(C)c1ccc(-c2nc(N3CCCCC3)[nH]c(=O)c2C#N)cc1, the cytotoxicity was 24.7% (inactive). With Cc1c(S(=O)(=O)N2CCN(c3cccc(C(F)(F)F)c3)CC2)c(=O)n(C)c(=O)n1C the cytotoxicity was 5.2% (inactive). In the case of Nc1nonc1-c1nc2ccccc2n1CC(=O)NC1CCCC1, the cytotoxicity is reported as 0% (inactive). In the case of CCn1ncc(C2=NOC(C(=O)NCCc3ccccc3)C2)c1C (stereo not drawn), the cytotoxicity is reported as -13.2% (inactive). In the case of CC1CCCN(S(=O)(=O)c2cc(Cl)ccc2Cl)C1 (stereo not drawn), the cytotoxicity is reported as -32.2% (inactive). With CC1(C)Cc2c(C#N)c(N3CCN(C(=O)c4ccccc4)CC3)nc(-c3ccco3)c2CS1 the cytotoxicity was 11.4% (inactive). With O=C(O)c1ccc(NC(=O)C2CC=CCC2C(=O)O)cc1 (stereo not drawn) the cytotoxicity was -3.4% (inactive). With NS(=O)(=O)c1ccc(NC=C2C(=O)OC3(CCCCC3)OC2=O)cc1 the cytotoxicity was 6.2% (inactive). For O=P(c1ccccc1)(c1ccccc1)C(c1ccco1)N1CCOCC1 (stereo not drawn), the cytotoxicity was -5.8% (inactive). For CCCCNc1ncnc2c1cnn2-c1ccc(Cl)cc1, the cytotoxicity was 72.3% (active). With CN(C)C(=O)N1CCN(C(=O)c2ccccc2Sc2ccccc2C#N)CC1 the cytotoxicity was -6.6% (inactive). In the case of COc1ccc(NC(=O)C2CC(=O)NC(Nc3cccc(C)c3)=N2)cc1 (stereo not drawn), the cytotoxicity is reported as 5.9% (inactive). For CSc1nc(=NC(C)=O)ss1, the cytotoxicity was -2% (inactive). With O=c1[nH]c2ccccc2cc1-c1noc(-c2cccnc2)n1 the cytotoxicity was 6.4% (inactive). In the case of CCC(c1nnnn1C(C)(C)C)N(CCOC)Cc1cc2cccc(C)c2n2nnnc12 (stereo not drawn), the cytotoxicity is reported as 5.7% (inactive). With CN(C)S(=O)(=O)c1cccc(C(=O)Nc2ccc(Cl)cn2)c1 the cytotoxicity was -15.5% (inactive). For O=C1CC(O)(C(F)(F)F)Oc2c1ccc1ccccc21 (stereo not drawn), the cytotoxicity was 82.3% (active). For Cc1ccc(OCCSc2nnc(NC(=O)c3ccco3)s2)cc1, the cytotoxicity was 4.3% (inactive). With Cc1nn(C)c(C)c1CNC(=O)c1nn2c(c1Cl)NC(c1cccs1)CC2C(F)(F)F (stereo not drawn) the cytotoxicity was -0.2% (inactive). For CCOC(=O)c1sc(NC(=O)CSc2nc3c(cc2C#N)CCC3)c(C#N)c1C, the cytotoxicity was 4.5% (inactive). For COc1ccc(N2CC(C(=O)NCCCN3CCOCC3)CC2=O)cc1 (stereo not drawn), the cytotoxicity was 3.4% (inactive). With O=C(NC1CCCC1)C1CC(=O)N(C2CCCCCCC2)C1 (stereo not drawn) the cytotoxicity was -18% (inactive). In the case of COc1ccc(-c2nnc3n2N=C(c2ccccc2)CS3)cc1OC, the cytotoxicity is reported as -2.9% (inactive). In the case of O=C(CCC1CCCC1)N1CCN(C(=O)COc2ccccc2)CC1, the cytotoxicity is reported as 8.2% (inactive). With COc1cc(OC)cc(C(=O)N2CCC(n3c(C)nc4cc(F)ccc43)CC2)c1 the cytotoxicity was 3% (inactive). With O=C(Cn1cc2c(n1)CCCC2)NC1CCCCCC1 the cytotoxicity was -9.2% (inactive). In the case of CCSc1nc2c(c(=O)[nH]c(=O)n2C)n1CC(O)COc1ccccc1C (stereo not drawn), the cytotoxicity is reported as -1.3% (inactive). For CCN(CC)S(=O)(=O)c1ccc(-c2nnc(SCC(=O)c3ccc(OC)cc3)o2)cc1, the cytotoxicity was -7.3% (inactive). In the case of CCC(C)Nc1nc(-c2cccc(OC)c2O)nc2ccccc12 (stereo not drawn), the cytotoxicity is reported as 107% (active). With NC(=O)c1nn(-c2ccccc2)nc1NC(=O)CN1CCCCC1 the cytotoxicity was -13.3% (inactive). In the case of CC(=O)Nc1ccc(C(=O)Nc2ccc(S(=O)(=O)NCC3CCCO3)cc2)cc1 (stereo not drawn), the cytotoxicity is reported as -3.3% (inactive). In the case of Cc1nc(N2CCN(c3ccccc3)CC2)[nH]c(=O)c1Cc1cccc2ccccc12, the cytotoxicity is reported as 7.5% (inactive). With CC(C)C(OC(=O)c1cc2sccc2n1C)C(=O)NCC1CCCO1 (stereo not drawn) the cytotoxicity was -19.4% (inactive). With CCn1c(=O)cc(OCC(=O)N2CCCC2)c2ccccc21 the cytotoxicity was -3% (inactive). With Cn1c(NCC2CCCO2)nc2c1c(=O)n(Cc1ccccc1)c(=O)n2C (stereo not drawn) the cytotoxicity was 4.9% (inactive). For COc1ccccc1S(=O)(=O)Cc1ccc(C(=O)N2CCN(c3cccc(Cl)c3)CC2)o1, the cytotoxicity was 60.8% (active). In the case of Cc1oc(-c2cccc(Cl)c2)nc1CN1CCC(C(=O)N2CCN(c3ccccc3F)CC2)CC1, the cytotoxicity is reported as 54.5% (active). In the case of COCCNc1oc(-c2ccccc2Cl)nc1C#N, the cytotoxicity is reported as -6% (inactive). With Cc1cc(=O)[nH]c(-n2nc(C)cc2C)n1 the cytotoxicity was -1.2% (inactive). With Cc1nc2sc(C(c3ccccc3)N3CCC(O)CC3)c(O)n2n1 (stereo not drawn) the cytotoxicity was 7.2% (inactive). With COCCCNC(=O)c1ccc(N2CCCC2)c(NS(=O)(=O)c2ccc(C)cc2)c1 the cytotoxicity was -13.4% (inactive). With N=c1cc(C2(O)CCCCC2)n2c(nc3ccccc32)s1 the cytotoxicity was 51.1% (active). In the case of COc1ccc(S(=O)(=O)N2CCCC2C(=O)Nn2cnnc2)cc1 (stereo not drawn), the cytotoxicity is reported as -10.2% (inactive).
